Compound activity: PubChem BioAssay, National Center for Advancing Translational Sciences (NCATS)
Most compounds without a hit are left out; they make up all but 7.4% or so of the library.
KinaseGlo FLuc: Counterscreen for Luciferase (Kinase-Glo TM) Inhibition | AID 1379, 2008 | 200,000 tested, 0.28% active | Kinase-Glo luciferase, ATP luminescence, 8 min | Luciferin 4-monooxygenase (Photuris pensylvanica), Q27757 | Potency, µM (highest dose often 38.3 µM), for inactives: top-dose activity change, negative = inhibition, hits mostly inhibitors; also: % is scaled to controls: 0 for no effect and ±100 for the full control effect; nearly all actives have a fitted effect of over 60% in size
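Compounds were added to a substrate mix at pH 7.2 (50 mM imidazole, 10 uM ATP, within the enzyme's linear range), followed by Kinase-Glo detection reagent; luminescence was measured after 8 minutes at ambient temperature.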
SMN2 splice enh: qHTS Assay for Enhancers of SMN2 Splice Variant Expression; HEK293 SMN2-luciferase splicing reporter, luminescence, 30-36 h; 210,000 tested, 2.8% active; AID 1458, 2008; Potency, µM (series often up to 46.1 µM), for inactives: at the top dose activity change, positive = activation, hits mostly activators; also: % of control where 0% means no effect; nearly all actives have a fitted effect of over 55% in size
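HEK293 cells carry an SMN2 […]–luciferase reporter in which exon 7 inclusion puts luciferase in frame. Cells were plated 10-12 h before compound addition, then incubated 30-36 h at 37C. ONE-Glo luminescence was read; sodium butyrate at 4.5 mM final served as control.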
NPC1 prom act: qHTS Assay for NPC1 Promoter Activators | Potency, µM (series often up to 9.22 µM), inactives show at the top dose activation, hits mostly activators | 320,000 tested, 2.4% active | Huh7 NPC1 promoter luciferase reporter, 24 h | AID 485313, 2010; also: % of control where 0% means no effect; nearly all actives have a fitted effect of over 60% in size
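Cells: Huh7 expressing luciferase under the NPC1 promoter, 1500/well. Seeded 2 h, compound added, incubated 24 h at 37 °C. Luciferase reagent, 10 min ambient, then luminescence.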
Rab9 promoter act: qHTS Assay for Rab9 Promoter Activators | Huh7 Rab9 promoter-luciferase reporter, luminescence, 24 h | Potency, µM (doses to about 9.22 µM), without a hit: top-dose activation, negative = inhibition, actives largely listed as activators | 320,000 tested, 2.8% active | AID 485297, 2010; also: % of control where 0% means no effect; nearly all actives have a fitted effect of over 60% in size
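Luciferase signal after 10 min detection reagent at ambient indicates Rab9 promoter upregulation; stably transfected Huh7 cells were treated 24 h with compound in DMSO at 37 °C, 5% CO2.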
FLuc counter: qHTS profiling assay for firefly luciferase inhibitor/activator using purifed enzyme and Km concentrations of substrates (counterscreen for miR-21 project). Potency, µM (highest dose often 57.5 µM), for the others: top-dose activity change, negative = inhibition, usual class: inhibitors. AID 588342, 2011. 360,000 tested, 6.9% active. purified FLuc, Km substrates, luminescence inhibition;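 also: plate controls were vehicle for no effect and reference inhibitor for full effect; nearly all actives have a fitted effect of over 55% in size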
Target sequence (P08659 whole entry, looked up): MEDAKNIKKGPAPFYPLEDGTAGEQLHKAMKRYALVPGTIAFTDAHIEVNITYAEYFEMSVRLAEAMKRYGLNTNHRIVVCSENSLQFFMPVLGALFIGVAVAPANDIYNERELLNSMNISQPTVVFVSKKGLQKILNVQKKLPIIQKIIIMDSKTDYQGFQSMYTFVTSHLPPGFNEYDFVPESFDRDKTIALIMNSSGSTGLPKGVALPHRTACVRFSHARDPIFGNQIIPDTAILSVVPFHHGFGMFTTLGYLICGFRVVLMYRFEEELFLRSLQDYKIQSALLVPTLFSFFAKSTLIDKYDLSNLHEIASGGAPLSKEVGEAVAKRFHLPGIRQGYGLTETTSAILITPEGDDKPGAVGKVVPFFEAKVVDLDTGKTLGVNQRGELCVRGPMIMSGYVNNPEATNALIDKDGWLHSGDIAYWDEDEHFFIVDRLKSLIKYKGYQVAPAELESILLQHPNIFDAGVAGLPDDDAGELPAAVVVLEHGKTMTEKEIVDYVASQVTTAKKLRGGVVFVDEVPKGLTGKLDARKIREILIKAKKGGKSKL
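Biochemical qHTS of compounds, final roughly 60 µM downward over six points, against 10 nM purified firefly luciferase using Km concentrations of substrates (10 uM D-luciferin, 10 uM ATP) in Tris acetate pH 7.5 buffer; luminescence output.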
ELG1 genotox: qHTS screen for small molecules that induce genotoxicity in human embryonic kidney (HEK293T) cells expressing luciferase-tagged ELG1; HEK293T ELG1-luciferase reporter, luminescence, 16 h; Potency, µM (doses to about 46 µM), inactives show at the top dose activity change, positive = activation, hits mostly activators; 330,000 tested, 1.3% active; also: % of control where 0% means no effect; nearly all actives have a fitted effect of over 60% in size
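After overnight (16 hr) compound treatment at 37 °C, ELG1-luciferase HEK293T cells were lysed with ONE-Glo; luminescence quantified 30 min later at room temperature.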
* marks the source's active call; other numbers are inactive results; ? = inconclusive; . = not tested or not shown; [ ] = remark or other dose. Calls follow the shape of the dose curve; as a rule, active = well fitted curve in the direction sought with a large enough effect; inconclusive = small, poorly fitted or top-dose-only effect, or another doubt; inactive = no such curve, though single readings can be large; an effect the other way counts as inactive or inconclusive. Potency is read from the fitted curve at half-maximal effect.

SMILES	KinaseGlo FLuc	SMN2 splice enh	NPC1 prom act	Rab9 promoter act	FLuc counter	ELG1 genotox
Cn1c(=O)n(C)c2cc(NS(=O)(=O)c3ccccc3)ccc21	.	.	-4%	4%	3%	18µM*
COc1ccc(-n2nc(C(=O)N(C)c3cc(C)ccc3C)c3c4ccccc4n(C)c3c2=O)cc1Cl	.	-3%	.	.	-1%	.
COc1ccccc1-c1ccc(SCC(=O)NC2CCCC2)nn1	.	.	-2%	1%	0%	16%
Cc1ccc(NC(=O)CCc2c(C)nn(-c3ccc(N4CCOCC4)nn3)c2C)cc1F	.	.	?	?	13µM*	12%
C/C(=N\Nc1nc(C(=O)O)cs1)c1ccccc1	0%	22%	11%	17%	17µM*	3%
CCC(CC)C(=O)N1CCc2cc(OC)c(OC)cc2C1COc1ccc(C(=O)OC)cc1 (configuration not stated)	.	.	.	.	-3%	.
Cc1ccc(C(=O)CC(=O)c2cccc(F)c2)c(O)c1	-1%	-41%	6%	14%	12µM*	?
CSc1ccc(/C=C/c2nc3ccccc3n2S(=O)(=O)c2cccc(Cl)c2)cc1	.	?	.	.	0.076µM*	.
O=C(CSc1nc2ccccc2o1)NCC(=O)c1ccccc1	-2%	-12%	2%	12%	7%[2.3 µM]	1%
COc1ccc(C(=O)/C=C/NCc2ccc(F)cc2)cc1OC	.	.	2%	0%	-19%	1%
COc1ccc(-c2nc(SCC(=O)N(CC(C)C)c3c(N)n(Cc4ccccc4)c(=O)[nH]c3=O)n[nH]2)cc1	.	.	9%	-1%	1.9µM*	-2%
COc1ccc(-c2ccc3oc(-c4ccsc4)c(-c4ccc(Br)nc4)c3c2)cc1	.	.	.	.	.	19%
Cc1nn(C)c2c1c(-c1ccccc1)cc(=O)n2Cc1ccc(F)cc1	.	.	.	.	-7%	.
O=C(Nc1ccc2c(c1)OCCO2)Nc1ccc2c(c1)OCO2	-7%	2.5µM*	0.4µM*	0.1µM*	0.95µM*	?
O=C(Nc1ccc2c(c1)OCCO2)c1cc2sccc2n1Cc1ccccc1	1%	10%	24%	?	21µM*	-1%
O=C(O)c1ccc2c(c1)OCO2	-6%	-21%	.	.	.	.
CCN(C(=O)C(=O)Nc1ccc2nc3n(c(=O)c2c1)CCCCC3)c1ccc(F)cc1	.	9%	.	.	3%	.
O=C(Nc1ccc(N2CCCCC2)cc1)C(Cl)c1ccccc1 (configuration not stated)	-20%	16%	?	0%	3µM*	10µM*
Cc1c(CCC(=O)N2CCC(C(=O)O)(c3ccccc3)CC2)c(=O)oc2cc3oc4c(c3cc12)CCCC4	.	.	12%	4%	13µM*	9%
Cc1ccsc1/C=N/NC(=O)c1ccco1	-8%	24%	15%	17%	?	13%
Cc1cc(C(=O)Nc2cccc(NC(=O)c3ccco3)c2)ccc1[N+](=O)[O-]	.	.	-3%	0%	19µM*	-10%
Cc1c(CCC(=O)NCCCn2ccnc2)c(=O)oc2cc3oc4c(c3cc12)CCCC4	.	.	14%	-2%	?	-1%
Cc1sc2nc3c4ccccc4c(NCc4ccco4)nn3c(=O)c2c1C	-5%	10µM*	?	2.8µM*	7.6µM*	7.1µM*
COc1ccc(-c2noc(COc3ccccc3OC)n2)cc1OC	-2%	12%	13%	3%	?	?
CC(=O)N1/C(=C/c2ccc(N(C)C)cc2)C(=O)c2ccccc21	-17%	-38%	1%	0%	17µM*	-29%
SMILES	KinaseGlo FLuc	SMN2 splice enh	NPC1 prom act	Rab9 promoter act	FLuc counter	ELG1 genotox
Cn1cccc1C(=O)N1CCC2(CCCN(c3ccccn3)C2)CC1	0%	-4%	.	.	.	.
COc1ccc2c(c1)Cc1cc(N=[N+]([O-])c3ccc4c(c3)Cc3cc(OC)ccc3-4)ccc1-2	-1%[7.66 µM]	2%[9.22 µM]	.	.	.	.
O=C(Nc1cccc(Cl)c1)c1ccc(OC(=S)N2CCOCC2)cc1	-6%	-3%	?	?	2.7µM*	?
OC[C@@H](O)[C@@H](O)[C@@H](O)[C@@H](O)c1nc2ccc(Cl)cc2[nH]1	-3%[7.66 µM]	-8%[9.22 µM]	.	.	.	.
CN(C)S(=O)(=O)c1ccc(C(=O)Nc2ccc(OCC(=O)N3CCOCC3)cc2)cc1	0%	0%	2%	9%	15µM*	4%
CCOc1cccc(C(=O)Nc2ccc(NC(=O)c3ccccc3)c(C)c2)c1	.	.	0%	2%	13µM*	-3%
O=C(Nc1ccccc1C(=O)O)c1ccc2ccccc2n1	-16%	?	?	?	6µM*	?
Cc1ccc2nc(-c3ccc(NS(=O)(=O)c4c(C)n(C)c(=O)n(C)c4=O)cc3)sc2c1	.	.	3.2µM*	2.8µM*	1.9µM*	15%
CC(C)(C)NC(=O)NCCc1ccccc1	.	.	1.4µM*	4µM*	21µM*	?
C=CCOC(=O)COc1ccc2c(C)c(CC)c(=O)oc2c1	1%	29%	5%	-3%	12µM*	-1%
C/C(=N\Nc1nncc2ccccc12)c1ccc(O)cc1	.	.	1.3µM*	0.71µM*	0.95µM*	28%
CCN(CC)C(=O)C1=C(C)Nc2nc3ccccc3n2C1c1ccccc1F (configuration not stated)	.	-12%	.	.	-2%	.
Cc1ccc(Nc2cc(C(=O)NCCCN3CCOCC3)c3ccccc3n2)cc1C	.	.	16%	-4%	12µM*	0%
CC(=O)c1ccc(NC(=O)CSc2nccn2C)cc1	.	.	22%	11%	-8%	13%
CC(=O)c1ccc(NC(=O)CCc2c(C)nn(-c3ccc(N4CCOCC4)nn3)c2C)cc1	.	.	?	?	17µM*	1%[9.26 µM]
C/C(=N\NC(=O)c1cc(C)nc2ccccc12)c1ccco1	-2%	0%	-3%	-4%	3%	-1%
COc1cc(N/N=C/c2ccc(N(C)C)cc2)ncn1	?	2.2µM*	1.3µM*	?	0.85µM*	1.2µM*
O=C1c2ccccc2C(=O)C1c1ccc2ccccc2n1	-22%	1µM*	?	1µM*	0.17µM*	0.13µM*
COC(=O)c1sc2cccc(F)c2c1S(=O)(=O)N1CCN(c2cccc(C)c2)C(C)C1 (configuration not stated)	.	.	.	.	-3%	.
Nc1ccc2nc(-c3cccnc3)[nH]c2c1	-20%	3%	-2%	-1%	?	5%
O=C1C2=C(Nc3cc([N+](=O)[O-])ccc3N2)O[C@@H]1c1c[nH]c2ccc(COc3ccccc3)cc12	-4%[7.66 µM]	-4%[9.22 µM]	.	.	.	.
COC(=O)CCn1nnc(-c2ccc(C(C)C)cc2)n1	1%	-22%	-19%	-28%	12µM*	-5%
